HSF1 inhib – HSF1 inhibition. actives 0.77% (n = 300,000). AID 2098. NIH3T3-HGL HSE-luciferase, MG132-induced, luminescence 8 h; stronger effect = lower value. activity change, negative = inhibition, % at 7.5 µM (by protocol);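 active means more than half of replicate wells show activity change below -50%, luminescence cut by over half; inconclusive means some wells, but at most half, below -50%; inactive means no replicate well below -50%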;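 further: luciferase reports HSF-1 transcriptional activity via heat shock element; 0% = median of DMSO wells and -100% = zero luminescence signal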
esBAF inh – SWI/SNF esBAF complex inhibition | mouse ES cells, Bmi1-luciferase knock-in reporter, 24 h; 100% = twice the neutral-well signal | reporter increase, % at 12.5 µM | actives 2% (n = 350,000) | AID 602393; in the data active means activation above about 40%; inconclusive means no clear call, values can overlap the other calls;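 further: 0% = median of the plate's neutral control wells and 100% = double that signal; a rise in the Bmi1 reporter signal indicates esBAF inhibition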
Vif imaging – inhibitors of HIV Vif | HEK293T cells, Vif self-association by quenched fluorescence, imaging, 24 h | inhibition, % at 7.49 µM | actives 0.35% (n = 340,000) | AID 602346; in the data active means inhibition above about 50%, passing the limit was not always enough; inconclusive means no clear call, values can overlap the other calls; inactive means below about 31%
HSF1 activator – increases HSF-1 driven luciferase reporter signal. NIH3T3-HGL HSF-1 luciferase reporter, MG132, 8 h; 100% = twice DMSO control signal. activation, % at 9 µM. actives 1.7% (n = 300,000);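 active means mean replicate activation of at least 50% with a set share of replicates each reaching 50%; inconclusive means only one of those two conditions met; inactive means mean below 50% and too few replicates reaching it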;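 further: 0% = median of the neutral control wells and 100% = twice that signal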
Active calls of the source: *; ? = inconclusive; / = no result shown. Only some compounds are listed: those with a hit (about 3.4% of all), similar ones and a draw of the others.

SMILES | HSF1 inhib | esBAF inh | Vif imaging | HSF1 activator
COC(=O)C(Cc1c[nH]c2ccccc12)NC(=O)c1ccccc1Br (stereo unspecified) | 17.2 | 53.0* | 2.0 | 20.7
Cc1ccc(S(=O)(=O)Nc2cccc3c2O[C@H](CN(C)S(=O)(=O)c2ccccc2)[C@@H](C)CN([C@H](C)CO)C3=O)cc1 | / | -3.6 | / | /
C[C@@H]1CN([C@@H](C)CO)C(=O)Cc2cc(NC(=O)Cn3cnnn3)ccc2O[C@H]1CN(C)C(=O)Nc1ccc(F)cc1 | / | 2.3 | / | /
CCc1ccc(C(=O)CN2C(=O)NC3(CCCCCC3)C2=O)cc1 | / | 64.0* | -4.9 | /
C[C@@H]1CCCCO[C@@H](CN(C)Cc2ccccc2)[C@@H](C)CN([C@H](C)CO)C(=O)c2cc(NC(=O)c3ccncc3)ccc2O1 | / | 0.4 | / | /
CNc1ccccc1C(=O)OCC(=O)c1ccc(F)cc1 | 9.0 | / | 2.0 | 25.8
O=C1CCC[C@@H]2C[C@@]3(C[C@@H]4CCN1[C@H]24)Nc1cc(Cl)c(Cl)cc1NC3=NCc1ccccc1 | / | 74.3* | -1.9 | /
O=C(CC1CC1)Nc1ccc2c(c1)[C@H]1C[C@H](CC(=O)N3CCc4ccccc4C3)O[C@H](CO)[C@H]1O2 | / | 20.8 | / | /
O=C(C1CCCCC1)N1C[C@@H]2[C@H](c3ccccc31)[C@H](CO)N2C(=O)Cc1ccccn1 | / | -3.0 | / | /
Cc1ccc2oc(-c3cccc(N)c3)nc2c1 | 29.4 | -32.1 | 11.2 | 70.2*
COc1ccc(CNC(=O)Nc2cccs2)cc1OC | -1.2 | -6.1 | 56.1* | 5.6
CCCNC(=O)N[C@H]1CC[C@H](CC(=O)NC2CCC2)O[C@@H]1CO | / | 1.0 | / | /
Cc1cccn2cc(COc3ccc(-c4ccccc4)cc3)nc12 | 35.7 | / | -8.9 | 68.9*
CC(=O)Nc1ccc(S(=O)(=O)N2CCN(C(=O)c3ncoc3-c3cccc(C)c3)CC2)cc1 | 2.2 | 2.3 | 22.3 | 8.6
O=C1OC(c2ccccc2)=N/C1=C\N1CCCCC1 | 25.1 | 85.3* | -4.6 | 42.3
COc1ccccc1NC(=O)N1C[C@H]2[C@@H](c3ccccc31)[C@H](CO)N2C(=O)C1CC1 | / | 4.0 | / | /
O=C1CCC(C(=O)Nc2ccc(Cl)cc2)N1 (stereo unspecified) | 1.6 | -6.4 | 5.3 | 9.3
O=C(C[C@@H]1CC[C@H]2[C@@H](COC[C@@H](O)CN2C(=O)c2ccccn2)O1)NC1CCC1 | / | -2.0 | / | /
Nc1nc(-c2ccccc2)cc(N2CCCCC2)n1 | -12.5 | -6.5 | / | -20.4
COc1ccc(C2NC(=O)CCC2[N+](=O)[O-])c(OC)c1 (stereo unspecified) | 16.2 | -2.8 | 2.6 | 55.9*
O=C(Nc1ccccc1)c1cc2ccc3ccccc3c2s1 | 29.4 | 79.1* | -9.0 | ?
CCn1cnc2cc(NCc3ccc(Br)cc3)ccc21 | 18.8 | / | / | 19.3
CO[C@H]1CN(C)C(=O)c2cc(NC(C)=O)ccc2OC[C@@H](C)N(Cc2ccccc2F)C[C@@H]1C | / | 0.2 | / | /
CCCc1cn(CC[C@@H]2CC[C@H](NC(=O)Nc3ccc4c(c3)OCO4)[C@H](CO)O2)nn1 | / | 5.6 | / | /
CCn1c(SCc2nc3ccccc3s2)nc2cc(S(=O)(=O)N3CCOCC3)ccc21 | 41.2 | 62.4* | -7.7 | 69.3*
SMILES | HSF1 inhib | esBAF inh | Vif imaging | HSF1 activator
CNC(=O)C[C@@H]1CC[C@H]2[C@H](COc3ccc(NC(=O)c4cscn4)cc3C(=O)N2C)O1 | / | -1.9 | / | /
Cc1ccc(C(=O)Nc2ccccc2C(=O)O)cc1S(=O)(=O)Nc1ccc(Br)cc1 | -1.2 | / | 0.8 | -3.6
CC(=O)N1CCc2c(sc(NC(=O)c3ccc([N+](=O)[O-])o3)c2C#N)C1 | -1.3 | / | -5.2 | -11.4
COc1ccc(NC(=O)Nc2ccc3c(c2)C(=O)N([C@@H](C)CO)C[C@H](C)[C@H](CN(C)C(=O)Cc2ccccc2)OCCCC[C@H](C)O3)cc1 | / | 5.4 | / | /
CC(=O)NC(c1ccc(C)cc1)c1cc(Cl)c2cccnc2c1O (stereo unspecified) | -83.2* | -44.0 | 3.3 | -85.4
Fc1ccc(-n2nnc(-c3cnc4ccccc4c3)n2)cc1 | -8.6 | -71.1 | 1.8 | -18.7
Cn1cccc1/C=N/NC(=O)c1sc2ccccc2c1Cl | 15.8 | 62.2* | -9.3 | 45.4
Cc1noc(C)c1NC(=O)Nc1cccc2c1O[C@H](CN(C)CC1CCCCC1)[C@@H](C)CN([C@@H](C)CO)C2=O | / | -0.3 | / | /
Cc1ccc([C@H]2C[C@H](O)[C@@H](n3cc(C4CC4)nn3)CN2Cc2cccs2)cc1 | / | 46.9* | 3.0 | /
COc1cc(Cl)ccc1OCc1cc(C(=O)N(C)CCc2cnn(C)c2)no1 | -2.8 | 88.1* | -4.9 | 24.6
CCCSc1nc2cc(S(=O)(=O)N3CCOCC3)ccc2n1CC | 3.1 | / | / | 9.1
CC(=O)c1cccc(OCc2cc(C(=O)N(C)CCc3cnn(C)c3)no2)c1 | 5.1 | / | 5.6 | -2.4
O=C(NNc1c2ccccc2nc2ccccc12)c1cccc(O)c1 | 15.0 | / | -5.4 | 28.7
C/C(=N\Nc1cccc2cccnc12)c1ccc(N)cc1 | 12.7 | 63.7* | 1.0 | 28.2
C/C(=N\Nc1nccnc1Cl)c1ccc(O)cc1 | 1.0 | 41.6* | 4.6 | 12.2
Cc1cc2c(ncn2C)c(NS(=O)(=O)c2cc(Cl)ccc2Cl)c1C | 75.6 | -7.6 | -0.2 | 140.1*
CCCC1=Nc2cc(C(=O)NCCCN3CCN(C)CC3)ccc2Sc2ccccc21 | -50.5* | -4.5 | -8.5 | -62.2
CC(=O)Nc1cccc(OCC(=O)Nc2ccccc2)c1 | 21.6 | 44.8* | -3.4 | 42.3
Cc1ccccc1/C=N/Nc1nc2ccccc2[nH]1 | 176.9 | / | -10.0 | 228.8*
CC12CCC3C(CCC4CC(O)CCC43C)C1CC(O)C2 (stereo unspecified) | / | / | -8.4 | /
Cc1ccc(C(=O)Nc2sc(C)c(-c3ccccc3)c2C(N)=O)cc1[N+](=O)[O-] | -81.5* | -56.7 | / | -83.4
CNc1nc2cc([N+](=O)[O-])c([N+](=O)[O-])cc2nc1NC | 8.0 | / | -28.8 | 0.9
c1csc(Cc2nc3ccccc3[nH]2)c1 | 5.1 | 70.8* | 0.5 | -0.3
C[C@H](NC(=O)[C@H]1[C@H](CO)[C@H]2Cn3c(cccc3=O)[C@@H]1N2Cc1cccnc1)c1ccccc1 | / | -1.6 | / | /
NC(=O)C1=C(N=C2CCCCC2)CCCC1 | / | -8.0 | 65.3* | /
SMILES | HSF1 inhib | esBAF inh | Vif imaging | HSF1 activator
N/C(Cc1nc(-c2ccc(Br)cc2)cs1)=N\O | 16.6 | / | 10.3 | 55.0*
COc1ccc(N2CCN(C(=O)CCc3c[nH]c4ccccc34)CC2)cc1 | 12.7 | / | -4.1 | 11.8
C1=C(c2ccccc2)CCN(c2ncnc3nc[nH]c23)C1 | -75.0* | 3.5 | 5.9 | -79.4
Cc1snc2sc(C(=O)c3ccc(Br)cc3)c(N)c12 | -0.4 | / | / | 23.8
Cc1nc(C)c(-c2csc(Nc3ccc(C(=O)O)c(O)c3)n2)s1 | 1.0 | -2.4 | 4.7 | -0.8
c1ccc2oc(-c3ccc4nc[nH]c4c3)nc2c1 | 30.3 | 47.3* | 1.0 | 33.4
